Out of some 300,000 compounds screened, about 22,000 (7.3%) were called active. About 2% were inconclusive and are not listed. This is one part of a sample in which actives are shown more often than they occur. Values without a mark were called inactive. Cut-off read from the data, not from the text of the source: active = activity score below about -60%; inconclusive = mostly about -28% to -61%; inactive = positive scores.
Test: Activators via SNCA 5'UTR binding, MLPCN (AID 1814)
Details: alpha-synuclein 5'UTR reporter, activators screen; active compounds read low; tested at 7.5 µM

SMILES	activity score
Cc1ccc(O)c(-c2cc(C(=O)NCc3ccccc3)[nH]n2)c1	-148% (active)
CCCc1ccc(-c2csc(NC(=O)Cc3cccs3)n2)cc1	-66.4% (active)
Cc1ccc(NC(=O)Nc2cccnc2)cc1	-97.5% (active)
COc1ccc2nc(NC(=O)c3ccc(Br)s3)sc2c1	-209% (active)
Cc1ccc(C(=O)Nc2ccc(C)c(S(=O)(=O)N(C)C)c2)s1	-185% (active)
CCNC(=O)N1CCNC(=O)C1CC(=O)Nc1ccc(C(=O)OCC)cc1 (stereo not drawn)	-69.7% (active)
O=C(Nc1ccc(S(=O)(=O)N2CCOCC2)cc1)c1ccc2ncsc2c1	-76.4% (active)
O=C(N/N=C/c1cc2c(cc1Br)OCO2)C1COc2ccccc2O1 (stereo not drawn)	-96.1% (active)
O=C(/C=C/c1ccc(N2CCOCC2)cc1)c1ccccc1	-152% (active)
CC(=O)c1ccc(Oc2cc(C)nc(-n3nc(C)cc3C)n2)cc1	80.1%
COc1cccc(NC(=S)NCc2ccccn2)c1	-101% (active)
Brc1ccccc1/C=N/Nc1nc2ccccc2o1	-126% (active)
COC(=O)c1ccc(NC(=O)Nc2ccc(C)cc2)cc1	-81.9% (active)
CCOC(=O)c1c(C)[nH]c2c1-c1ccccc1C(=O)C2=O	99.5%
Oc1c(Cl)cc(Cl)c(Cl)c1Cc1c(O)c(Cl)cc(Cl)c1Cl	77.3%
CCOC(=O)C1(Cc2ccccc2C)CCCN(C(=O)c2ccc(COC)o2)C1 (stereo not drawn)	-84.1% (active)
COc1ccccc1N1CCN(/N=C/c2ccc(O)cc2O)CC1	-147% (active)
CCOc1ccc(C2c3[nH]c4ccccc4c3CCN2Cc2cn(CC)nc2C)cc1 (stereo not drawn)	-101% (active)
CCCCCn1c(=O)c(C(=O)OCC)c(Cl)c2ccccc21	92.6%
Oc1ccc(Br)cc1/C=N/Nc1ccccn1	66.4%
CSc1ccccc1NC(=O)c1ccc2c(c1)CCN2S(C)(=O)=O	-66.1% (active)
O=S(=O)(c1ccc(Br)cc1)N1CCC(c2nc3ccccc3[nH]2)CC1	78.3%

SMILES	activity score
O=C(NNC(=O)c1cc2c(s1)CCCC2)c1ccccc1	-80.5% (active)
COc1ccc(C2=NN(C(C)=O)C(c3ccccc3)C2)cc1 (stereo not drawn)	-63.9% (active)
COc1ccc(/C=N/Nc2ncnc3sc4c(c23)CCCC4)cc1O	-197% (active)
CC1CCCCN1S(=O)(=O)c1ccc(C(=O)Nc2nnc(-c3cccs3)o2)cc1 (stereo not drawn)	89.9%
Cc1ccc(OCC(=O)Nc2ccc(-c3nnc(-c4ccco4)o3)cc2)cc1	-69.1% (active)
O=C(CN1CCCCCC1)Nc1ccc(Br)cc1Br	-101% (active)
CCn1nccc1C(=O)Nc1ccc(Cl)c(Cl)c1	-89.2% (active)
CN1CCN(c2ccc(NC(=O)c3ccc4c(c3)OCCO4)cc2Cl)CC1	-66.8% (active)
Cc1ccc(OCCCC(=O)N2CCOCC2)c(C)c1	-75.1% (active)
COc1ccc(NC(=O)ON=C2c3ccccc3-c3ccccc32)cc1	-102% (active)
O=C(CSc1nnc2ccccn12)c1ccccc1	-81.7% (active)
Cc1ccc2nc(N3CCN(C(=O)c4ccco4)CC3)sc2c1	-216% (active)
CN1C(=O)/C(=C\c2cc(Br)cs2)c2ccccc21	-188% (active)
COC(=O)c1ccc(-n2cnc3ccccc32)nc1	-117% (active)
c1ccc(-c2cc(-c3ccccc3)[nH]n2)cc1	-106% (active)
O=C(Nc1nc2ccccc2s1)c1ccc2c(c1)OCO2	53.7%
CN(C)c1nc(N)nc(CSc2nnnn2-c2cccc3ccccc23)n1	68.9%
Nc1ccc(-c2nnc(-c3ccc(-c4ccccc4)cc3)o2)cc1	-217% (active)
OCCCN1c2ccccc2Nc2nnc(-c3ccccc3)cc21	-189% (active)
Clc1ccc(Cc2nnc(-c3cccs3)o2)cc1	-116% (active)
CCn1ccnc1CN(C)Cc1nc(-c2ccc3c(c2)OCO3)no1	-80.6% (active)
COc1ccccc1-c1nnc(SCC(=O)N2CC(C)CC(C)C2)o1 (stereo not drawn)	45.8%

SMILES	activity score
Cc1cccc(CS(=O)(=O)c2ncc(Cl)c(C(=O)Nc3ccc(F)cc3)n2)c1	59.7%
O=C(O)C1CCN(C(=O)OCc2ccccc2)CC1	-142% (active)
O=C(CNC(=O)c1ccc(F)cc1)c1ccccc1	-128% (active)
COc1c(O)cc2oc(-c3ccc(O)c(O)c3)cc(=O)c2c1O	-140% (active)
Cc1ccc2nc(/C(C#N)=C\c3ccc(OC(=O)c4cccs4)cc3)[nH]c2c1	-283% (active)
CSc1ccccc1NC(=O)c1cnc2sc(C)cn2c1=O	-129% (active)
CS(=O)(=O)N1CCc2cc(C(=O)Nc3ccccc3)ccc21	-104% (active)
O=C(NCc1ccccn1)c1cc(-c2ccccc2Cl)on1	-99.8% (active)
O=C1CCCc2c1[nH]c1ccc(Br)cc21	89%
CC[n+]1cc(C)ccc1/C=C/c1ccc(N(C)C)cc1	90.6%
O=C(CN1C(=O)S/C(=C\c2ccccc2Cl)C1=O)NC1C=CS(=O)(=O)C1 (stereo not drawn)	-83.8% (active)
CCCC1=Nc2cc(C(=O)NCc3ccco3)ccc2Sc2ccccc21	87.6%
Cc1cccc(OCC(=O)Nc2ccccc2F)c1	-140% (active)
CCC(C)NC(=O)CCCc1ccccc1 (stereo not drawn)	-63.7% (active)
Cc1ccc(NC(=S)N2CCN(c3ncccn3)CC2)cc1C	-84.3% (active)
Cc1cccc(NC(=S)Nc2ccc(Br)cc2)c1	-106% (active)
COc1ccc(-c2csc(-c3cccs3)n2)cc1OC	-154% (active)
O=C(Nc1ccc2sc3ccccc3c(=O)c2c1)c1ccccc1Cl	-135% (active)
CCc1ccccc1OCC(=O)Nc1ccc2c(c1)OCCO2	-104% (active)
Cc1ccc(NC(=O)c2cc(-c3ccccc3O)n[nH]2)cc1C	-129% (active)
Cc1sc2ncnc(N3CCC(C(=O)Nc4nc5ccc(Cl)cc5s4)CC3)c2c1C	-183% (active)
Nc1cccc(CCc2nc3ccccc3[nH]2)c1	-77.9% (active)

SMILES	activity score
COc1cc(/C=C2/C(=O)ON=C2C)ccc1OCc1ccccc1F	-183% (active)
CC(=C/c1ccccc1)/C=N/NC(=O)c1cc(C)oc1C	-125% (active)
O=C(Nc1ccccc1)c1ccccc1NC(=O)C(F)(F)F	-85.9% (active)
Nc1c(C(=O)NCc2ccccc2)sc2nc3c(cc12)C(=O)CCC3	-63.1% (active)
COc1ccc2oc(-c3cccc(NC(=O)CSc4ccc(Cl)cc4)c3)nc2c1	-97.9% (active)
COc1ccccc1-c1cnn2c(N3CCOCC3)cc(C)nc12	-164% (active)
Cc1cc(C)c2nc(NC(=O)C3CCCO3)sc2c1 (stereo not drawn)	-107% (active)
COc1ccc2ccccc2c1CNCc1ccccn1	-104% (active)
Cc1cc(C)c(C#N)c(SCC(=O)Nc2ccccc2)n1	-212% (active)
O=C(c1cc(-c2ccccc2O)on1)N1CCCC1	-142% (active)
O=C1N=C(N2CCCC2)S/C1=C\c1cccc(Br)c1	-122% (active)
COC(=O)c1sc(NC(=O)c2csc3c2CCCC3)nc1C	-228% (active)
COc1ccc(C(=NN)c2ccc(OC)cc2)cc1	-133% (active)
Cc1c(N=Nc2ccc(N(C)C)cc2)c(=O)n(-c2ccccc2)n1C	-101% (active)
Cc1csc(NC(=S)Nc2cccc(Cl)c2)n1	-193% (active)
Cc1nn(CCOc2ccccc2)c(=O)n1-c1ccccc1F	-99.2% (active)
CC(C)(C)c1ccc(OC2=CS(=O)(=O)c3ccccc32)cc1	-110% (active)
NNc1nc2c(Cl)cccc2s1	-119% (active)
CCC(=O)Nc1ccc(C(=O)Nc2cccc(OC)c2)cc1	-74.7% (active)
COC(=O)c1cc(Cl)c(NC(=O)c2ccco2)cc1OC	-96% (active)
O=C(COc1ccc2oc3c(c2c1)CCCC3)Nc1ccccn1	-131% (active)
Cc1cc(SCC(=O)NCCN2C(=O)CSC2=O)nc2ccccc12	-74.6% (active)

SMILES	activity score
Cc1ccnc(NC(=O)c2ccoc2C)c1	-147% (active)
O=C(OCc1ccccc1F)c1ccc2c(c1)OCCO2	-210% (active)
Cc1cc(N/C=C\C(=O)c2ccc(Cl)c(Cl)c2)no1	-231% (active)
S=C(NCCc1ccccc1)NCC1CCCO1 (stereo not drawn)	-78.2% (active)
CCc1c(C)c2ccc(OC3CCCCC3=O)cc2oc1=O (stereo not drawn)	-133% (active)
O=C(CSCc1ccccc1)Nc1ccccc1	-126% (active)
COc1ccc(Br)cc1C(=O)NC(=S)Nc1cc(-c2nc3ccccc3[nH]2)ccc1C	-86.2% (active)
CC(C)CNC(=S)NC(=O)c1ccc(Cl)cc1	-111% (active)
COc1ccc(C(=S)Nc2ccccc2)cc1	-134% (active)
O=C(Nc1ccc(Cl)cn1)Nc1cccs1	-78.6% (active)
COc1ccc2oc(C(=O)NCc3ccco3)c(C)c2c1	-92.6% (active)
Cc1nn(-c2ccc([N+](=O)[O-])cc2)c(N)c1-c1ccccc1	-143% (active)
NS(=O)(=O)c1ccccc1NC(=O)c1c(O)c2ccccc2[nH]c1=O	-64.6% (active)
COc1ccc(C(=O)Nc2ccc(CN3CCOCC3)cc2)cc1	-86.6% (active)
O=C1/C(=C/c2ccc3c(c2)OCO3)CCC/C1=C\c1ccc2c(c1)OCO2	-83.5% (active)
Cc1sc(NC(=O)C2=COCCO2)c(C#N)c1C	-110% (active)
COc1ccc(-c2cn3cccnc3n2)cc1	-75.4% (active)
CC(C)c1ccc(NC(=O)Cn2ncc3ccccc32)cc1	-178% (active)
COc1ccc(-c2cc(C(=O)NC(Cc3c[nH]c4ccccc34)C(=O)O)c(C)o2)cc1OC (stereo not drawn)	-104% (active)
O=S(=O)(Nc1ccc2nc(-c3ccco3)[nH]c2c1)c1ccccc1	-181% (active)
